# Data: PubChem BioAssay (NCI)
# Compounds without any hit were thinned out: in the full panel of roughly 83,000, 20% have a hit.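 Cell lines were cultured in 96-well plates, exposed to a single compound concentration, and assessed for percent growth 48 hours later.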 Values without a mark were called inactive. Calls of active or inactive are those of the source. The calls were made as follows: active = growth percent below 10; inactive = the rest.
# Columns and labels:
# Assay in all cases: NCI-60 one-dose screen, 48 h (100 = growth as untreated, 0 = no growth, -100 = all killed)
# Conditions in all cases: 10 µM unless noted
# SK-MEL-2 melanoma = test system: SK-MEL-2 melanoma
# EKVX NSCLC = test system: EKVX NSCLC
# SN12C renal = test system: SN12C renal
# UO-31 renal = test system: UO-31 renal
# TK-10 renal = test system: TK-10 renal
# ACHN renal = test system: ACHN renal
# A498 renal = test system: A498 renal
# CCRF-CEM leukemia = test system: CCRF-CEM leukemia
# MOLT-4 leukemia = test system: MOLT-4 leukemia
# RPMI-8226 leukemia = test system: RPMI-8226 leukemia
# OVCAR-8 ovarian = test system: OVCAR-8 ovarian
# OVCAR-5 ovarian = test system: OVCAR-5 ovarian
# OVCAR-4 ovarian = test system: OVCAR-4 ovarian
# SK-OV-3 ovarian = test system: SK-OV-3 ovarian
# OVCAR-3 ovarian = test system: OVCAR-3 ovarian
# HS 578T breast = test system: HS 578T breast
# NCI/ADR-RES ovarian = test system: NCI/ADR-RES ovarian
# CAKI-1 renal = test system: CAKI-1 renal
# SR leukemia = test system: SR leukemia
# IGROV1 ovarian = test system: IGROV1 ovarian
SMILES,growth (SK-MEL-2 melanoma),growth (EKVX NSCLC),growth (SN12C renal),growth (UO-31 renal),growth (TK-10 renal),growth (ACHN renal),growth (A498 renal),growth (CCRF-CEM leukemia),growth (MOLT-4 leukemia),growth (RPMI-8226 leukemia),growth (OVCAR-8 ovarian),growth (OVCAR-5 ovarian),growth (OVCAR-4 ovarian),growth (SK-OV-3 ovarian),growth (OVCAR-3 ovarian),growth (HS 578T breast),growth (NCI/ADR-RES ovarian),growth (CAKI-1 renal),growth (SR leukemia),growth (IGROV1 ovarian)
NC(CCl)=NCC12CC3CC(CC(C3)C1)C2,-44.6% (active),-7.97% (active),9.41% (active),-98.5% (active),-2.27% (active),11.8%,33%,-15.8% (active),27.4%,-50.4% (active),-26.8% (active),7.23% (active),11.3%,24.2%,-21.9% (active),47.9%,3.54% (active),,,
COc1cc(N)c2ncccc2c1Cl,96.7%,84.3%,91.5%,,93.6%,91.2%,97.1%,,93.3%,83.9%,103%,90.2%,128%,105%,118%,130%,112%,95.8%,91.3%,117%
CCOC(OCC)C(=O)c1ccccc1,88.8%,109%,101%,,84.1%,99.3%,94%,99.8%,124%,99.8%,89.8%,94.1%,,105%,99.9%,94.3%,108%,107%,132%,105%
COc1ccc(Br)c(C=O)c1,104%,83.2%,63.9%,,83.7%,88.9%,93.4%,2.55% (active),18.9%,,69.1%,93.1%,88.5%,103%,74.2%,,51.6%,63.9%,8.35% (active),92.3%
CC(=O)O[C@H]1CC[C@]2(C)C3=C(C(=O)C[C@H]2C1(C)C)[C@]1(C)CC[C@H]([C@H](C)CCC(=O)O)[C@@]1(C)CC3=O,95.3%,90.8%,106%,92.2%,98.4%,103%,84.9%,98.9%,98%,,109%,100%,94.7%,99.3%,102%,119%,100%,,82.6%,103%
Cc1ccnc(Nc2nc3ccccc3[nH]2)n1,105%,104%,104%,104%,113%,106%,,93.3%,92.4%,94.1%,106%,,109%,101%,132%,,112%,,97.1%,97.6%
O=C1CSc2ccccc2N1,103%,97%,100%,69.2%,105%,110%,97.2%,96.6%,114%,95.2%,,116%,98.9%,112%,115%,,98.8%,,105%,105%
Cc1cc(C(=O)c2ccccc2)cc(C)c1O,118%,112%,106%,84%,123%,99.8%,98%,-22.1% (active),,81.2%,101%,99.5%,86.8%,101%,109%,,104%,,55.6%,103%
CC(=O)Nc1ncc(S(=O)(=O)c2ccc([N+](=O)[O-])cc2)s1,119%,114%,104%,79.4%,105%,115%,,101%,102%,100%,103%,109%,102%,94%,120%,,118%,,96.4%,112%
